Screening data as filed in PubChem BioAssay.
G9a inh: G9a (human) methyltransferase inhibition; Q96KQ7; G9a H3K9 monomethylation, AlphaScreen, 2 h; Potency, µM (highest dose often 102 µM), hits mostly inhibitors; 8.8% of 350,000 active; AID 504332; also: nearly all actives have a fitted effect of over 75% in size
Target sequence (Q96KQ7 913-1193 limits assumed): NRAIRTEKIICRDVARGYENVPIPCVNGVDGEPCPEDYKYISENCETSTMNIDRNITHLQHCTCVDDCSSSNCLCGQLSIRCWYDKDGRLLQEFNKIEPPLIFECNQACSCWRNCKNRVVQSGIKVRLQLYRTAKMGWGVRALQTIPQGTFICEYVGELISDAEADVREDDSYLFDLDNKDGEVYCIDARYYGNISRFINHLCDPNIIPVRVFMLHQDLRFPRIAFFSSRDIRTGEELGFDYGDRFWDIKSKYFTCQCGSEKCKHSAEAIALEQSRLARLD
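Using a bead-based AlphaScreen, monomethylated H3K9 product from 2 h room-temperature reactions (G9a 20 nM, peptide 500 nM, SAM 20 uM) was detected with 0.5 ug/mL rabbit anti-H3K9me1 antibody.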
JMJD2A Tudor: blocks the human JMJD2A Tudor domain; O75164; AlphaScreen JMJD2A-Tudor / H3K4me3 peptide binding; Potency, µM (top dose mostly 114 µM), actives largely listed as inhibitors; 4.4% of 390,000 active; AID 504339; also: nearly all actives have a fitted effect of over 50% in size
PLK1 PBD inh: PLK1 (human) polo-box domain binding inhibition. P53350. Potency, µM, hits mostly inhibitors. 2.8% of 360,000 active. Plk1 PBD binding of FITC phosphopeptide, fluorescence polarization; also: series mostly up to about 57 µM; nearly all actives have a fitted effect of over 65% in size
HP1b binding inh: blocks HP1-beta chromodomain binding to methylated histone tails. AlphaScreen HP1-beta / biotin-H3K9me3 peptide binding. P83916. Potency, µM (series often up to 114 µM), actives largely listed as inhibitors. 0.56% of 390,000 active; also: nearly all actives have a fitted effect of over 70% in size
Target sequence (P83916 whole entry, looked up): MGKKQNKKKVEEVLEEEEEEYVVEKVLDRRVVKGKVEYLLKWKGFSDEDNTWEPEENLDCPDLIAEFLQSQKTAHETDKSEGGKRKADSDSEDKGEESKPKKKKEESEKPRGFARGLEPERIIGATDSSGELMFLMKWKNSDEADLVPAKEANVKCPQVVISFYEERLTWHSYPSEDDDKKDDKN
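HP1-beta protein (50 nM final) preincubated 30 min at room temperature with biotinylated H3(1-18)K9me3 peptide (50 nM) in PBS pH 7.4, 0.01% Tween-20, then compound added for 30 min. AlphaScreen streptavidin donor/nickel chelate acceptor beads (10 ug/mL final), 30 min dark, luminescence read.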
VDR inhibitor: blocks the human vitamin D receptor. Potency, µM, usual class: inhibitors. VDR-SRC2-3 peptide fluorescence polarization, 2 h. 0.93% of 400,000 active. P11473
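FP read-out; VDR + SRC2-3 coactivator peptide; 23 nl compound by pintool; 2 h RT incubation; reagents held at 4 deg C, protected from light.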
BAZ2B inh: inhibitors of human BAZ2B bromodomain; Q9UIF8; AlphaScreen BAZ2B-H3K14Ac peptide displacement; Potency, µM (highest dose often 114 µM), most hits filed as inhibitors; 4.4% of 360,000 active; AID 504333; also: nearly all actives have a fitted effect of over 60% in size
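AlphaScreen displacement: compounds (up to 110uM) incubated 30 min at room temperature with a preformed 50 nM BAZ2B/50 nM biotinylated H3K14Ac peptide complex in PBS pH 7.4 with Tween-20. Donor and acceptor beads at 10 ug/mL final added, 20 min light-protected before reading.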
A number is an active result; 0 = inactive; ? = inconclusive; - = not tested or not shown; [ ] = another dose, or the depositor's remark. Only some compounds are listed: those with a hit (about 11% of all), similar ones and a draw of the others. Calls follow the shape of the dose curve; as a rule, active = well fitted curve in the direction sought with a large enough effect; inconclusive = small, poorly fitted or top-dose-only effect, or another doubt; inactive = no such curve, though single readings can be large; an effect the other way counts as inactive or inconclusive.

SMILES	G9a inh	JMJD2A Tudor	PLK1 PBD inh	HP1b binding inh	VDR inhibitor	BAZ2B inh
CNC(=O)NC(=S)NC(=O)c1ccccc1Cl	0	0	0	0	0	0
C[C@H](NC(=O)c1nc[nH]c1C(=O)OCc1ccccc1)c1ccccc1	0[0.501 µM]	0	0	0	0	0
CCOC1=C/C(=C/c2c(N)n3nc(CC(=O)N4CCCCC4)sc3nc2=O)C=CC1=O	50µM	?	?	0	0	?
CC1=C(C(=O)N(C(C)C)C(C)C)CC(CC(=O)NCCN2CCOCC2)C(=O)N1CCC1=CCCCC1 (stereo not drawn)	-	-	0	-	-	-
OCCNCCSc1nc(C2CCCCC2)n(-c2ccccc2Cl)n1	?	0.89µM	0	0	0	?
O=C(N/N=C/c1cccc([N+](=O)[O-])c1O)c1cccs1	50.1µM	50.1µM	0	0	0	22.4µM
Cc1cc2c(s1)c1cnn(Cc3c(F)c(F)c(C)c(F)c3F)c(=O)c1n2C	-	0	-	-	-	-
CC1CCCN(C(=O)C2CCN(S(=O)(=O)c3ccccc3)CC2)C1 (stereo not drawn)	-	0	0	0	0	-
CC1=C(C(=O)N2CCOCC2)C(c2ccc(C)cc2)NC(=S)N1 (stereo not drawn)	40µM	0	0	0	0	0
CCN(CC)CCN(C(=O)c1cccc(N2C(=O)CCC2=O)c1)c1nc2cc3c(cc2s1)OCO3	50µM	0	0	0	0	-
N#CC1(NC(=O)CSc2n[nH]c(-c3ccccc3)n2)CCCCC1	8.9µM	0	0	0	0	0
Cc1ccc2c(c1)c1c(n2CC(O)CNC(C)(C)C)CCCC1 (stereo not drawn)	50.1µM	44.7µM	0	0	0	44.7µM
CCOC(=O)c1cc(OC(=O)c2cc(OC)cc(OC)c2)n(-c2ccccc2)n1	0	0	-	0	0	0
O=C(NC1CCCCC1)C(c1cccnc1)N(C(=O)c1ccc(Cl)nc1)C1CCCCC1 (stereo not drawn)	0	0	0	0	0	0
COc1ccccc1CNC(=O)C(NC(=O)c1ccc(C)cc1)C(C)C (stereo not drawn)	0	0	0	0	0	0
COc1ccc(-c2csc(Nc3ccccc3)n2)cc1	0[12.7 µM]	0	0	?	0	?
COc1ccc(NS(=O)(=O)c2cc(NC(=O)C3CCCO3)ccc2N2CCCCC2)cc1 (stereo not drawn)	40µM	0[11.4 µM]	0	0	0	0
CCOc1ccc(CC(=O)NNC(=O)/C=C/C(=O)O)cc1	32µM	0	0	0	0	0
O=C(NCC(c1ccco1)N1CCN(c2ccccc2)CC1)c1cccs1 (stereo not drawn)	?	0	0	0	0	0
COc1cccc(Cn2c(=O)c3[nH]cnc3n(-c3ccccc3C)c2=O)c1	71µM	0	0	0	0	0
COc1ccc2[nH]c(C)c(CCNC(=S)Nc3cc(C)ccc3C)c2c1	0	0	0	0	0	0
CC1CCCN(c2oc(-c3cccc4ccccc34)nc2C#N)C1 (stereo not drawn)	0	0	0	0	0	0
CN(CC(=O)NCc1ccco1)S(=O)(=O)c1ccc2c(c1)c(=O)n(C)c(=O)n2C	0	0	0	0	0	0
O=[N+]([O-])c1ccc(OCCN2CCCCCC2)cc1	32µM	2.8µM	0	?	0	50µM
Cc1cccc(NS(=O)(=O)c2ccc3oc(=O)c4ncn(C)c4c3c2)c1C	0	0	-	0	0	0
O=c1cc2c(n[nH]1)CCCC2	?	56µM	0	0	0	?
CNC(=O)C1(C(F)(F)F)CC(CCCO)CCCO1 (stereo not drawn)	-	0	-	0	0	-
COC(=O)c1ccc(/C=N/Nc2nc(-c3ccc(Cl)cc3Cl)cs2)cc1	50.1µM	-	-	-	-	0
